Structures are written as SMILES.

In assay [1] the target is T1, Aspartate--tRNA(Asp/Asn) ligase (Mycobacterium tuberculosis (strain ATCC 25618 / H37Rv)) (UniProt P9WFW3). Further: in the data most compounds retested in dose-response had high values.
T1 sequence (whole entry): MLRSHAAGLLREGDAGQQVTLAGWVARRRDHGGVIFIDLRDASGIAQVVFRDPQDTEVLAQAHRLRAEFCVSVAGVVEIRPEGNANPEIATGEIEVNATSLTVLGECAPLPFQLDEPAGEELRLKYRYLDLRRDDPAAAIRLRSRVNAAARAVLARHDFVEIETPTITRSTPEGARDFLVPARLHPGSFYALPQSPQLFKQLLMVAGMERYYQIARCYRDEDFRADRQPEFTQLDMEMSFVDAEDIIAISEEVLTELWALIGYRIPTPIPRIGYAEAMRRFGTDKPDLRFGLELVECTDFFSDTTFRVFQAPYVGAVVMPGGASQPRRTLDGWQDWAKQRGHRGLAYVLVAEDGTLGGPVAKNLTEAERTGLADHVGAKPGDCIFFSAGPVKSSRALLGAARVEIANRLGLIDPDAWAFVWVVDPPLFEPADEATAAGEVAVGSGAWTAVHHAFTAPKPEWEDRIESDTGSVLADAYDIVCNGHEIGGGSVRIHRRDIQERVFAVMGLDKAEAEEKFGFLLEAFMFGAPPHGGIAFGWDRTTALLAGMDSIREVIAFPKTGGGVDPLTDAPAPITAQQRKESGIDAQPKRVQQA
Put plainly: Assay for Asp RNA synthetase-1 from Mycobacterium tuberculosis. The format is functional. Also noted: scale not given: direction of the effect not stated beside the values. The settings on record: 30 µM.

Assay [2] addresses Shiga toxin 2 (Escherichia coli O157:H7) (UniProt P09385+P09386). Put plainly: E. coli 0.157:H7 Shiga Toxin SOP - stx2 screening assay. It counts as functional. Also noted: scale not given: direction of the effect not stated beside the values. Particulars: 30 µM.

For `Cc1ccc(S(=O)(=O)NC2CC2)cc1C`, the Percent Effect in assay [1] was -2.59%; in assay [2], -0.587%.
Regarding `COCCCN(CCOC)C(=O)Nc1ccc(C)cc1C`, the results for the Percent Effect in assay [1] and in assay [2] were 0.599% and 1.16%, respectively.
Taken in the same sequence, the figures for `N#Cc1cn(C2CC2)c(=O)n(CC(O)c2ccc(OC(F)F)cc2)c1=O` (centres undefined) were 1.23% and 14%.
Taken in the same sequence, the figures for `O=C(CCc1nccs1)N1CCN(c2ncccn2)CC1` were -0.577% and 11.5%.
The like results for `COc1cc(CC(O)CO)c(OC)c2c1OCO2` (centres undefined) were, in that order, -3.19% and -10.5%.
Regarding `CCCn1nccc1C(=O)N1CCCN(CCCc2ccccc2)CC1`, the figures for the Percent Effect in assay [1] and in assay [2] were -3.6% and -14.4%, respectively.
As to `Cc1c(F)cc(C(=O)O)cc1S(=O)(=O)Nc1cccc(C(F)F)c1`, the Percent Effect was -0.0333% in assay [1] and 12.3% in assay [2].
Taken in the same sequence, the figures for `CC1CCN(c2ncc3c(n2)CN(c2ccccc2)C3=O)CC1` were 3.06% and -36.5%.
For the compound `CCOc1ccccc1C(CC(=O)Nc1nc(C)cs1)NC(C)=O` (centres undefined), the figures for the Percent Effect in assay [1] and in assay [2] were -0.233% and 30.8%, respectively.
As to `Cc1cc(CNC(=O)N2CCN(c3ccccc3)CC2)no1`, the Percent Effect in assay [1] is 1.31%; in assay [2], -2.24%.
Taken in the same sequence, the figures for `CC(C)c1nc(C2CCCN(C(=O)Cc3cccnc3)C2)no1` (centres undefined) were -2.44% and 23.6%.
Consider `CN(C)C(=O)[C@@H]1CCO[C@@H]2CCN(Cc3ccc4c(c3)OCO4)C[C@@H]21`, for which the figures for the Percent Effect in assay [1] and in assay [2] were -0.534% and -27.6%, respectively.
Taken in the same sequence, the figures for `CC(C)C(C)NC(=O)Nc1ccc(CS(C)(=O)=O)cc1` (centres undefined) were 3.12% and -11.6%.
The like results for `CCC1c2ccsc2CCN1C(=O)NCCNc1ncccn1` (centres undefined) were, in that order, -3.52% and 10.9%.
As for `CC(C)c1nc2n(n1)CC(NCc1nc(-c3cccnc3)no1)CC2` (centres undefined), the Percent Effect in assay [1] was -2.88%; in assay [2] it was -31.5%.
Taken in the same sequence, the figures for `COc1ccc(C2Nc3cc(Cl)ccc3C3=NCCN32)cc1OC` (centres undefined) were -3.07% and -59.6%.
With `O=C(NCCc1c[nH]cn1)c1ccc2c(c1)C(=O)N(C1CC1)C2=O`, the results for the Percent Effect in assay [1] and in assay [2] were -1.45% and -47.1%, respectively.
